Source: PubChem BioAssay (NCI)
Compounds without any hit were thinned out: in the full panel of roughly 83,000, 20% have a hit.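 The endpoint reported here, percent growth, reads 100 for growth as untreated, 0 for no net growth and -100 for all cells dead.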 A number with no mark means an inactive call. Activity calls are given as the source filed them. How the source made its calls: active means growth percent below 10; inactive means the rest.

What follows are compounds tested on MDA-MB-468 breast (assay: NCI-60 one-dose screen, 48 h (100 = growth as untreated, 0 = no growth, -100 = all killed)). Conditions: 10 µM unless noted.

How did the growth turn out when CCOC(=O)c1sc(-c2ccc(OS(=O)(=O)c3ccc(Br)s3)c(C=O)c2)nc1C was run?
Its growth is 18.1%.

With COc1ccc(C(=O)c2cc(C(=O)/C=C/c3c(Cl)cccc3Cl)c3cc(C)ccn23)cc1 as the compound, how does the growth read?
Its growth is 96.1%.

Which growth does the source give for CC1(O)COCCCCOc2c(CN)cccc2NC(=O)c2nc(cnc2N)-c2ccc(cc2)S(=O)(=O)C(C)(C)C1 (stereo not given) here?
The growth was -35.1% (active).

With CCOC(=O)C1=C(CCl)N(C)C(=O)NC1c1ccc2c(c1)OCO2 (stereo not given) as the compound, how does the growth read?
The growth was 24.1%.

Nc1c(C(=O)Nc2ccccc2)sc2nc3c(cc12)C(=O)CCC3 was tested. Which growth did it give?
Its growth is 4.62% (active).

Which growth does the source give for COc1cc2oc(-c3cccc(NC(=O)c4cccc([N+](=O)[O-])c4)c3)cc(=O)c2c(OC)c1OC here?
Its growth is -1.02% (active).

With COc1ccc(-c2ccc(-c3ccc(C(=N)N)cn3)s2)cc1OC as the compound, how does the growth read?
Its growth is 92.6%.

For CCOC(=O)c1ccc2c(c1)c1c(C)c3ccncc3c(C)c1n2C, which growth is on record?
Its growth is 5.19% (active).

How did the growth turn out when COc1c(N2CC3CCCNC3C2)c(F)cc2c(=O)c(C(=O)N/N=C/c3ccc(N(C)C)cc3)cn(C3CC3)c12 (stereo not given) was run?
The growth was 79%.

O=S(=O)(Nc1ccc(-c2nc(-c3cccc(O)c3)c(-c3ccnc(Br)c3)[nH]2)cc1)c1ccccc1 was tested. Which growth did it give?
Its growth is -3.6% (active).

Which growth does the source give for C=C1C(=O)O[C@H]2[C@H]1CC/C(Cn1cc(CNCCc3c[nH]c4ccccc34)nn1)=C\CC[C@@]1(C)O[C@@H]21 here?
The growth was 37.3%.

Which growth does the source give for COc1ccc([C@@H]2[C@@H](O)C(=O)N2c2cc(OC)c(OC)c(OC)c2)cc1F here?
Its growth is -3.08% (active).

COc1cc(/C=C/C(=O)c2c(C)oc3nc[nH]c(=O)c23)cc(OC)c1OC was tested. Which growth did it give?
Its growth is 64.3%.

Cc1ccc(-n2c(/C=C3\C(=O)Nc4ccccc43)ccc2CO)cc1 was tested. Which growth did it give?
The growth was 45.1%.

How did the growth turn out when O=C(NNC(=O)c1ccc(NC(=O)c2ccccn2)cc1)Nc1ccc([N+](=O)[O-])cc1 was run?
Its growth is 94.2%.

How did the growth turn out when CNC(=O)c1cc(Oc2ccc3nc(NC(C)=O)sc3c2)ccn1 was run?
The growth was 100%.

For C#CCOc1ccc2nc(CCl)c(Cl)c(Nc3cccc(C(F)(F)F)c3)c2c1, which growth is on record?
The growth was 10.3%.

With CN1CCN(CCCOc2ccc3ncnc(Nc4ccc(Oc5cccc(F)c5)c(Cl)c4)c3c2)CC1 as the compound, how does the growth read?
Its growth is -66% (active).

NC1CCC(Nc2nc(NCc3ccc(-c4cccs4)nc3)c3ncn(C4CCCC4)c3n2)CC1 (stereo not given) was tested. Which growth did it give?
Its growth is -65.8% (active).

With Cc1[nH]nc2c1C(c1cnn(C)c1)C(C#N)=C(N)O2 (stereo not given) as the compound, how does the growth read?
The growth was 92.4%.

CCCCCC(=C/c1ccccc1)/C=N/N=C(N)N was tested. Which growth did it give?
The growth was -87.4% (active).

Which growth does the source give for Nc1cc(N)nc(SCC(=O)O)n1 here?
The growth was 108%.

Which growth does the source give for Cc1cc(C(=O)Nc2ccc(SC#N)cc2)c(C)o1 here?
The growth was 96.1%.

With CN(CCOc1ccc(CC2SC(=O)NC2=O)cc1)c1ccccn1 (stereo not given) as the compound, how does the growth read?
Its growth is 100%.

Which growth does the source give for CCCCOc1c(N)cccc1C(=O)OCCN(CC)CC here?
The growth was 112%.

For O=C(NC1CCCCC1)c1ccc(Cl)cc1, which growth is on record?
Its growth is 104%.

With COc1cc(CCn2nnc3c(NCCCCO)ncnc32)cc(OC)c1 as the compound, how does the growth read?
The growth was 93.5%.

COc1cc(C(=O)/C=C/c2c[nH]c3ccccc23)cc(OC)c1OC was tested. Which growth did it give?
Its growth is -5.45% (active).

How did the growth turn out when COc1ccc(/C=N/NC(=O)c2cccc3cc[nH]c23)cc1O was run?
Its growth is 11.3%.

COc1cccc2cc(-c3cc4ccccc4[nH]3)c(=NC(=O)c3ccc(Cl)cc3)oc12 was tested. Which growth did it give?
Its growth is 75%.

Which growth does the source give for O=C1C=CN2C(=O)CC=CC2[C@@H]1O (stereo not given in full) here?
The growth was 110%.

How did the growth turn out when CS(=O)(=O)N1CCc2c(-c3cnc(N)nc3)nc(N3CCOCC3)nc21 was run?
The growth was -27.9% (active).

For CCN(CC)CCCC(C)Nc1ccnc2ccc(Oc3ccccc3)cc12 (stereo not given), which growth is on record?
The growth was 54.7%.

How did the growth turn out when c1ccc(-c2nn(-c3ccccc3)[n+](-c3ccccc3-c3ccccc3)n2)cc1 was run?
Its growth is -38.6% (active).

Which growth does the source give for CN(C)CCOC(=O)Nc1nc2ccc(Sc3ccccc3)cc2[nH]1 here?
The growth was 2.02% (active).

With Cc1c(-c2csc(-n3nc(C(F)(F)F)cc3C(F)(F)F)n2)no[n+]1[O-] as the compound, how does the growth read?
Its growth is 81.2%.

With O=C(O)c1ccc(-n2cc(/C=N/Nc3ccccc3)c(-c3ccc(F)cc3F)n2)cc1 as the compound, how does the growth read?
The growth was 89.3%.

For OB1OCc2cc(/C=C/c3cccc(C(F)(F)F)c3)ccc21, which growth is on record?
Its growth is 5.08% (active).

Fc1ccc(Nc2nc(Nc3ccc(-c4nc5ccccc5[nH]4)cc3)nc(N3CCCC3)n2)cc1 was tested. Which growth did it give?
Its growth is 83.6%.

With COc1cccc(-c2nn(-c3ccccc3)cc2-c2ccnc(-c3cccnc3)c2)c1 as the compound, how does the growth read?
The growth was 80.4%.
